# Compound activity (PubChem BioAssay)
# Compounds with a hit are over-represented: about 1.7% of the library has one in this group of screens.
# CCHFV vOTU inh: CCHFV vOTU protease inhibitors, primary screen, biochemical, Pep-AMC substrate, fluorescence; inhibition, % at 11.5 µM; Crimean-Congo hemorrhagic fever virus L polyprotein viral ovarian tumor (vOTU) protease …; 370,000 tested, 0.55% active; in the data active means inhibition above about 30%; further: 0% = vehicle wells with enzyme and 100% = no enzyme wells
# RecA splice inh: Mtb RecA intein splicing inhibitors, primary screen, biochemical, fluorescence, HTS | cell-free RecA intein splicing | inhibition, % (concentration not given with the values) | 290,000 tested, 0.75% active | AID 2221, 2009; in the data active means inhibition above about 30%;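 further: 0% = vehicle wells and 100% = reference inhibitor control wells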
# Target sequence (P9WHJ3 whole entry, looked up, canonical isoform): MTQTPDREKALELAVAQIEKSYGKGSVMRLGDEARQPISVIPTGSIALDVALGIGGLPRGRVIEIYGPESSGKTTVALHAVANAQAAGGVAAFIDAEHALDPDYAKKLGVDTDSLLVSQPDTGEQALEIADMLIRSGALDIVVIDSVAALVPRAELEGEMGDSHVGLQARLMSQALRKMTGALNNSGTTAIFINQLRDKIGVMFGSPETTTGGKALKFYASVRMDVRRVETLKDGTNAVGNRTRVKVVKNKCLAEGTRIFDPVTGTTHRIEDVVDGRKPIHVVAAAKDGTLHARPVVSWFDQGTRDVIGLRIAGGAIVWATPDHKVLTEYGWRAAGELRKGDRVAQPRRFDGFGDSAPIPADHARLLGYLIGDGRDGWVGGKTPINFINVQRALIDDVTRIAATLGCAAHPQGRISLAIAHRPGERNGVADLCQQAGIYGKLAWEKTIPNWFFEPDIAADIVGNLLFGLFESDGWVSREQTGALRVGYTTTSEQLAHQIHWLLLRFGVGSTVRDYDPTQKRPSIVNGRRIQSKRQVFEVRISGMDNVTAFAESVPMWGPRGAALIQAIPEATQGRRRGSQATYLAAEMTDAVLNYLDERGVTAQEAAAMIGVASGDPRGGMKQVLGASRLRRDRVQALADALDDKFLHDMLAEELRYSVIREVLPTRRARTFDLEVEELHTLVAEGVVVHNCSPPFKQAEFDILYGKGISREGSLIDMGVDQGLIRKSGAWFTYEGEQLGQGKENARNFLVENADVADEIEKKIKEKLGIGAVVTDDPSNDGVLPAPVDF
# PriA SSB inh: inhibitors of Klebsiella pneumoniae PriA binding to SSB C-terminal tail, primary screen, biochemical, AlphaScreen; PriA–SSB C-terminal tail interaction (Klebsiella pneumoniae); AlphaScreen SSBct-PriA binding, biotinylated peptide; inhibition, % at 33 µM; 430,000 tested, 0.6% active; AID 1272365, 2023; in the data active means inhibition mostly above about 37%, no sharp cut-off; inactive means mostly below about 20%;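 further: plate controls were negative control peptide for no effect and reference peptide for full effect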
# VHR inh abs: VHR1 phosphatase inhibitors, primary screen, biochemical, absorbance, uHTS; AID 1654, 2009; 290,000 tested, 0.52% active; recombinant VHR phosphatase, pNPP absorbance; Dual specificity protein phosphatase 3 (Homo sapiens), P51452; inhibition, % at 13.3 µM; in the data active means inhibition above about 50%
# 3CLpro inhibitor: SARS-CoV 3CLpro protease inhibitors, primary screen, biochemical, quenched FRET | recombinant SARS-CoV 3CLpro, quenched FRET peptide cleavage | 290,000 tested, 0.14% active | Replicase polyprotein 1ab (Severe acute respiratory syndrome coronavirus), P0C6X7 | inhibition, % at 6 µM | AID 1706, 2009; in the data active means inhibition above about 12%
# Active calls of the source: *; nt = no result shown; + = active, no number.
SMILES,CCHFV vOTU inh,RecA splice inh,PriA SSB inh,VHR inh abs,3CLpro inhibitor
CN(C)S(=O)(=O)c1ccc(C(=O)N(Cc2cc(C3CC3)n(C)n2)C2CCCC2)cc1,nt,nt,-7,nt,nt
CC(c1ccccc1)N1C(=O)c2cccnc2C1=O (centres undefined),-4,-3,-3,6,-1
CCOc1ccc2oc(C(=O)NCC3CCCO3)c(C)c2c1 (centres undefined),-18,-2,-16,5,-3
CCOc1ccc(C=NN(C)c2ccccc2)cc1OC,nt,nt,39*,nt,nt
CN(C)c1ccc(CNCCC(Cc2ccccc2)c2ccco2)cc1 (centres undefined),4,3,57*,15,1
Cc1cc(C)cc(OCC(=O)N2N=C(c3cccnc3)CC2(O)C(F)(F)F)c1 (centres undefined),-15,0,-4,32,4
S=C1NC2(CCCCC2)Cc2ccccc21,-13,1,44*,-11,2
COc1ccc(NC(=S)Nc2ncccc2C)c(OC)c1,-11,-1,46*,20,-2
CCOc1cccc(/C=N/NC(=O)c2cccnc2)c1O,-8,-2,nt,52*,-5
CCn1ccc(C(=O)Nc2nnc(-c3ccno3)o2)n1,nt,nt,28*,nt,nt
Oc1cc(Nc2ccccc2)cc2cccnc12,2,nt,65*,nt,nt
CCOc1cc2[nH]c(=O)n(Cc3ccc(C(=O)NCCOC)cc3)c(=O)c2cc1OCC,-12,-3,104*,-14,5
CCOC(=O)c1c(-c2ccc(Br)cc2)csc1NC(=O)CN1CC(C)OC(C)C1 (centres undefined),nt,nt,8,nt,nt
CCN(CC)CCN(C(=O)c1ccc(S(=O)(=O)N(C)Cc2ccccc2)cc1)c1nc2c(C)cccc2s1,nt,nt,24,nt,nt
C=CCN1C(=O)/C(=C/c2ccc(N(C)C)cc2)SC1=Nc1nnc(CC)s1,nt,nt,3,nt,nt
O=C(NCCOc1ccc2c(c1)OCO2)C1CC1,nt,nt,-8,nt,nt
Cc1cccnc1NC(=O)C1CC(=O)N(c2ccc3c(c2)OCCO3)C1 (centres undefined),3,-1,0,nt,nt
COc1ccc(NS(=O)(=O)c2cccc3nsnc23)cc1OC,-5,-1,-9,51*,3
O=C(CN1C(=O)N(c2ccc(Cl)cc2)S(=O)(=O)c2ccccc21)NCCC1=CCCCC1,nt,nt,-28,nt,nt
COc1ccc(NC(=O)CSc2ccc(F)cc2)c([N+](=O)[O-])c1,nt,nt,65*,nt,nt
O=C(Nc1nccs1)c1ccc(NC(=O)C2CC=CCC2C(=O)O)cc1 (centres undefined),14,-3,-11,53*,3
Cc1nn(-c2ccccc2)c(C)c1Sc1ccccc1[N+](=O)[O-],nt,nt,-1,nt,nt
N#Cc1nc(-c2ccccc2Cl)oc1N1CCCCCC1,nt,nt,94*,nt,nt
CCS(=O)(=O)c1ccc(CC(=O)Nc2nnc(-c3ccco3)o2)cc1,nt,nt,54*,nt,nt
COc1ccc(NC(=O)CN(C)C(=O)c2ccccc2OC)cc1,-9,-1,-3,51*,-1
SMILES,CCHFV vOTU inh,RecA splice inh,PriA SSB inh,VHR inh abs,3CLpro inhibitor
Cc1ccc(-n2nc3c(=O)n(CCCC(=O)NCc4ccc(C)o4)nc(C)c3c2C)cc1,18,1,-9,-9,-2
COc1ccc(NC(=O)N2c3ccc(OC)cc3C(C)=CC2(C)C)cc1,16,3,54*,-8,-1
CC(C)(C)c1ccc(-c2nnc3sc(-c4cnccn4)nn23)cc1,nt,nt,51*,nt,nt
Cc1ccccc1NC(=O)CCCOc1ccc(C(C)(C)C)cc1,nt,nt,-8,nt,nt
CCN(CC)CCN(C(=O)c1ccc(S(=O)(=O)N(C)Cc2ccccc2)cc1)c1nc2cc3c(cc2s1)OCCO3,nt,nt,11,nt,nt
COc1ccccc1NC(=O)N(CCN(C)C)Cc1cc2cc(C)ccc2[nH]c1=O,1,1,4,52*,-1
Cc1nc(C(=O)Nc2nc(-c3ccccn3)cs2)nn1-c1ccc(F)cc1,nt,nt,90*,nt,nt
COc1ccc(F)cc1S(=O)(=O)NCC(c1cccs1)N1CCc2ccccc2C1 (centres undefined),nt,nt,-25,nt,nt
COc1cc(NC(=O)NCC#CCN(C)Cc2ccccc2)cc(OC)c1OC,nt,nt,-11,nt,nt
CC1=CC(c2ccccc2)n2nc(N3C(=O)C4CC=CCC4C3=O)nc2N1 (centres undefined),-167,-11,-5,57*,-1
CN(C)c1ccc(NC(=O)Nc2csc3ccccc23)cc1,-5,-2,40*,-3,-4
CC(CCC(=O)O)=NNc1ccc([N+](=O)[O-])cc1[N+](=O)[O-],nt,nt,13,nt,nt
Cn1ccnc1SCC1CCN(C(=O)c2cccs2)CC1,nt,nt,35*,nt,nt
O=C(Nc1nc(-c2ccccn2)cs1)C1CC1,15,1,104*,3,-5
Cc1ccc(-c2cnc(SCCNC(=O)c3cccs3)[nH]2)cc1,nt,nt,-2,nt,nt
CC12CCC3C(CCC4(O)CC(O)CCC34C=NO)C1(O)CCC2C1=COC(=O)C1 (centres undefined),26,nt,-20,nt,nt
CCNC(=S)NNC(=O)c1ccccn1,-2,-5,92*,-2,-5
Cn1c(=O)c2cc(NCc3ccccc3)nnc2n(C)c1=O,96*,9,1,-1,0
O=[N+]([O-])c1cc(/C=N/Nc2nc3ccccc3[nH]2)c(O)cc1O,14,40*,nt,0,0
C=CCOC(=O)C1=C(C)NC(=O)NC1c1ccc(N(C)C)cc1 (centres undefined),3,-6,4,-28,2
O=C(CSc1nccn1-c1ccccc1)Nc1ccc2c(c1)OCO2,6,-4,26,-8,2
COc1ccc(OC)c(Nc2nc(CC(=O)Nc3cccc(C)c3C)cs2)c1,nt,nt,24*,nt,nt
CC(C)c1nnc(NC(=O)CS(=O)(=O)Cc2ccccc2)s1,7,3,-6,17,-4
CN1CCN(c2ccc(N)c(N3CCN(C)CC3)c2)CC1,9,-1,16,15,3
O=C(N/N=C/c1cccc2cccnc12)c1ccccc1O,15,-1,+,5,-1
SMILES,CCHFV vOTU inh,RecA splice inh,PriA SSB inh,VHR inh abs,3CLpro inhibitor
N#Cc1nc(-c2ccc(F)cc2)oc1N1CCCCCC1,nt,nt,112*,nt,nt
Cc1ccc(C(N)=NOC(=O)COc2ccccc2Cl)cc1,nt,nt,-11,nt,nt
NC(=O)c1ccc(NC(=O)CN2CCC(c3cccs3)CC2)cc1,nt,nt,-9,nt,nt
N#C/C(=N\Nc1ccc(S(=O)(=O)N2CCCCCC2)cc1)C(N)=S,10,9,nt,5,3
CCc1cc2c(=O)[nH]c(-c3ccccn3)nc2s1,-16,-1,66*,7,2
CNc1nc(NN)nc(Nc2ccccc2)n1,-8,nt,105*,2,-2
CC1(C)CC(=O)c2c(oc3c(Cl)cc(NS(=O)(=O)c4ccc5ccccc5c4)cc23)C1,nt,nt,-2,nt,nt
